Measurements published in PubChem BioAssay (NCATS).
Results filed as inconclusive are left out. Where a call stands in place of a potency, no number is given. Calls of active or inactive are those of the source. Calls come from the whole dose curve; as a rule, active = well fitted inhibition curve with a large enough effect; inconclusive = small, poorly fitted or top-dose-only effect; inactive = no such curve, though single readings can be large or run the other way.

experiment: NS1 protein of Zika virus - qHTS assay to identify small molecule inhibitors in human HEK 293 cells (AID 1347053); conditions: HEK293 ZIKV MR766 infection, NS1 TR-FRET, 24 h; series mostly up to 46.1 µM; note: nearly all actives have a fitted effect of over 55% in size
Method in brief: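 HEK 293 cells pretreated with compound for 1 h, then infected with ZIKV MR766 (MOI 0.5) for 24 h at 37 C. NS1 detected by TR-FRET with two anti-NS1 antibodies; normalized to uninfected (0%) and infected (100%) wells.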
Potency is the fitted concentration of half-maximal effect.

Row | SMILES | Potency
1 | CN=C(N)NC(=O)Nc1c(C)cccc1C | inactive
2 | C[C@@H]1CCC[C@H](C)N1CCCC(O)(c1ccccc1)c1ccccn1 (stereo partly drawn) | inactive
3 | CN(C)CCOC1=Cc2ccccc2Sc2ccc(Cl)cc21 | inactive
4 | Cc1cccc(N(C)C(=S)Oc2ccc3c(c2)CCC3)c1 | inactive
5 | OC1(c2ccccc2)CCNCC1 | inactive
6 | CSCC[C@H](NC(=O)[C@H](Cc1c[nH]c2ccccc12)NC(=O)CCNC(=O)OC(C)(C)C)C(=O)N[C@@H](CC(=O)O)C(=O)N[C@@H](Cc1ccccc1)C(N)=O | inactive
7 | COc1ccc2c(c1)CCCC2=O | inactive
8 | CC1CCCCN1CCCOC(=O)c1ccc(OC2CCCCC2)cc1 (stereo not drawn) | inactive
9 | Nc1c(I)cc(I)c(C(=O)N(CCC(=O)O)c2ccccc2)c1I | inactive
10 | COc1cc2c(cc1OC)C(=O)CC2 | inactive
11 | CCN1CCN(c2cc(-c3ccc(F)cc3)c3c(n2)CCCCCC3)CC1 | inactive
12 | CCCC(CCC)(C(=O)OCC)C(=O)OCC | inactive
13 | Cc1ccc(Cl)c(OCC(O)CNC(C)(C)C)c1 (stereo not drawn) | inactive
14 | O=[N+]([O-])c1ccc(O)c2ncccc12 | 6.31 µM (active)
15 | CCC(=O)Oc1ccc2c(c1)CC[C@@H]1[C@@H]2CC[C@@]2(C)[C@H]1C[C@@H](OC(=O)CC)[C@@H]2OC(=O)CC | inactive
16 | CCN(CC)CC(=O)Nc1c(C)cccc1C(=O)OC | inactive
17 | Nc1ccc2c(c1)CN1C(=O)c3ccccc3C1=N2 | inactive
18 | CC(Oc1c(Cl)cccc1Cl)C1=NCCN1 (stereo not drawn) | inactive
